Data as given in PubChem BioAssay (EPA / NIEHS).
Inconclusive results are not listed. Some structures have more than one record in an assay (separate samples or runs), and their calls can disagree. Calls of active or inactive are those of the source. The calls were made as follows, unless noted: active = hit-call score of the fitted dose curve at least 0.9, where 1 is the maximum; inactive = score below 0.9.

Legend:
[1] = read-out: NAD(P)H dehydrogenase [quinone] 1 (NQO1), NQO1 (gene 1728); assay: LTEA_HepaRG_NQO1: Life Technologies and Expression Analysis (LTEA) Assay for NAD(P)H dehydrogenase [quinone] 1 (NQO1) using HepaRG (AID 2283526); details: mRNA level, 48 h; actives raise or lower the signal
Summary of the method: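 Human HepaRG hepatic cells received chemicals for 48 h in serum-free induction medium with 0.5% DMSO, up to 100 uM. Expression was assessed by TaqMan qRT-PCR against housekeeping controls and fitted bidirectionally against DMSO.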

[2] = read-out: Nuclear factor erythroid 2-related factor 2 (Homo sapiens) (UniProt Q16236); assay: LTEA_HepaRG_NFE2L2: Life Technologies and Expression Analysis (LTEA) Assay for Nuclear factor erythroid 2-related factor 2 (NFE2L2) Transcription Factor using HepaRG (AID 2283527); details: mRNA level, 48 h; actives raise or lower the signal
Summary of the method: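 Transcript level of NFE2L2 is the read-out, measured by microfluidic TaqMan qRT-PCR and normalized to three housekeeping genes. Human HepaRG cultures received test chemical for 48 h at up to 100 uM in half-log steps. Gain or loss of signal is fitted relative to 0.5% DMSO.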

[3] = read-out: succinate dehydrogenase complex iron sulfur subunit B (SDHB), SDHB (gene 6390); assay: LTEA_HepaRG_SDHB: Life Technologies and Expression Analysis (LTEA) Assay for succinate dehydrogenase complex iron sulfur subunit B (SDHB) using HepaRG (AID 2283528); details: mRNA level, 48 h; actives raise or lower the signal
Summary of the method: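 Readout is SDHB transcript level by qRT-PCR, normalised to three housekeeping genes and fitted bidirectionally against 0.5% DMSO vehicle. Human HepaRG cells were treated for 48 h at up to 100 uM.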

[4] = read-out: Signal transducer and activator of transcription 3 (Homo sapiens) (UniProt P40763); assay: LTEA_HepaRG_STAT3: Life Technologies and Expression Analysis (LTEA) Assay for Signal transducer and activator of transcription (STAT3) using HepaRG (AID 2283529); details: mRNA level, 48 h; actives raise or lower the signal
Summary of the method: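 Read-out is STAT3 mRNA level by qRT-PCR, normalized to three housekeeping genes, in human HepaRG liver cells treated for 48 h. Concentrations ran from 100 uM downward in half-log steps; curves were fitted for gain or loss relative to 0.5% DMSO.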

[5] = read-out: solute carrier (SLCO1B1), SLCO1B1 (gene 10599); assay: LTEA_HepaRG_SLCO1B1: Life Technologies and Expression Analysis (LTEA) Assay for solute carrier (SLCO1B1) using HepaRG (AID 2283530); details: mRNA level, 48 h; actives raise or lower the signal
Summary of the method: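 SLCO1B1 transcript levels were quantified by TaqMan qRT-PCR using three housekeeping genes for normalization. This followed 48 h chemical exposure (100 uM top, half-log, 8 points, 0.5% DMSO) of HepaRG liver cells, with gain or loss fitted relative to DMSO.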

[6] = read-out: sulfotransferase 2A1 (SULT2A1), SULT2A1 (gene 6822); assay: LTEA_HepaRG_SULT2A1: Life Technologies and Expression Analysis (LTEA) Assay for sulfotransferase 2A1 (SULT2A1) using HepaRG (AID 2283531); details: mRNA level, 48 h; actives raise or lower the signal
Summary of the method: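 Expression change of SULT2A1, by qRT-PCR with three housekeeping-gene normalization, was scored bidirectionally versus DMSO. Cells: differentiated HepaRG, dosed in duplicate for 48 h across 8 points, highest 100 µM, half-log dilution, 0.5% DMSO.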

[7] = read-out: Transforming Growth Factor (TGFA), TGFA (gene 7039); assay: LTEA_HepaRG_TGFA: Life Technologies and Expression Analysis (LTEA) Assay for Transforming Growth Factor (TGFA) using HepaRG (AID 2283532); details: mRNA level, 48 h; actives raise or lower the signal
Summary of the method: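 HepaRG (human liver line), 48 h exposure, 8 conc. half-log down from 100 uM, 0.5% DMSO vehicle, duplicates; serum-free induction medium. TGFA mRNA by TaqMan qRT-PCR, ACTB/GAPDH/POLR2A normalization; gain/loss fit vs DMSO.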

[8] = read-out: Transforming Growth Factor (TGFB1), TGFB1 (gene 7040); assay: LTEA_HepaRG_TGFB1: Life Technologies and Expression Analysis (LTEA) Assay for Transforming Growth Factor (TGFB1) Transporter using HepaRG (AID 2283533); details: mRNA level, 48 h; actives raise or lower the signal
Summary of the method: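 TGFB1 transcript measured by qRT-PCR with normalisation to three housekeeping genes (ACTB, GAPDH, POLR2A); human HepaRG line treated in duplicate for 48 hr with an 8-point series topping at 100 uM, 0.5% DMSO vehicle, bidirectionally fitted.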

TIMP1, TIMP1 (gene 7076) = assay: LTEA_HepaRG_TIMP1: Life Technologies and Expression Analysis (LTEA) Assay for TIMP1 using HepaRG (AID 2283534); details: mRNA level, 48 h; actives raise or lower the signal
Summary of the method: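 Bidirectional change in TIMP1 transcript versus 0.5% DMSO, measured by TaqMan qRT-PCR with three housekeeping genes for normalization. HepaRG human liver cells dosed 48 h in duplicate, top concentration 100 uM with half-log dilutions.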

[9] = read-out: Tumor necrosis factor receptor 1 (TNFRSF1A), TNFRSF1A (gene 7132); assay: LTEA_HepaRG_TNFRSF1A: Life Technologies and Expression Analysis (LTEA) Assay for Tumor necrosis factor receptor 1 (TNFRSF1A) using HepaRG (AID 2283535); details: mRNA level, 48 h; actives raise or lower the signal
Summary of the method: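 mRNA measured by qRT-PCR (TaqMan, Fluidigm arrays) against ACTB/GAPDH/POLR2A housekeepers after 48 h chemical exposure of HepaRG cells. Top concentration 100 uM, half-log 8-point series, duplicates; vehicle 0.5% DMSO, both fit directions.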

[10] = read-out: Thyroid Hormone Responsive (THRSP), THRSP (gene 7069); assay: LTEA_HepaRG_THRSP: Life Technologies and Expression Analysis (LTEA) Assay for Thyroid Hormone Responsive (THRSP) using HepaRG (AID 2283536); details: mRNA level, 48 h; actives raise or lower the signal
Summary of the method: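 mRNA induction or loss relative to 0.5% DMSO vehicle was fitted bidirectionally across an eight-point curve whose highest exposure was 100 uM. Human HepaRG liver cells received chemicals in duplicate over 48 h before RNA extraction.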

[11] = read-out: Cellular tumor antigen p53 (Homo sapiens) (UniProt P04637); assay: LTEA_HepaRG_TP53: Life Technologies and Expression Analysis (LTEA) Assay for Tumor Protein P53 (TP53) using HepaRG (AID 2283537); details: mRNA level, 48 h; actives raise or lower the signal
Summary of the method: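 Read-out is TP53 transcript level by microfluidic qRT-PCR, normalised to three housekeeping genes and fitted bidirectionally against DMSO. Human HepaRG cells received compounds for 48 h, highest concentration 100 uM.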

[12] = read-out: UDP glucuronosyltransferase (UGT1A6), UGT1A6 (gene 54578); assay: LTEA_HepaRG_UGT1A6: Life Technologies and Expression Analysis (LTEA) Assay for UDP glucuronosyltransferase (UGT1A6) using HepaRG (AID 2283539); details: mRNA level, 48 h; actives raise or lower the signal
Summary of the method: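 Expression was quantified by TaqMan qRT-PCR on Fluidigm arrays with ACTB/GAPDH/POLR2A normalization and bidirectional fitting against 0.5% DMSO. HepaRG cells (~100,000/well) were treated in duplicate for 48 h at eight half-log concentrations up to 100 uM in serum-free induction medium.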

[13] = read-out: X-box binding protein 1 (XBP1), XBP1 (gene 7494); assay: LTEA_HepaRG_XBP1: Life Technologies and Expression Analysis (LTEA) Assay for X-box binding protein 1 (XBP1) using HepaRG (AID 2283540); details: mRNA level, 48 h; actives raise or lower the signal
Summary of the method: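 XBP1 transcript by qRT-PCR (housekeeping-normalized: ACTB, GAPDH, POLR2A) after 48 h chemical treatment of HepaRG cells, 8-point half-log series topping at 100 uM, vehicle 0.5% DMSO. Gain and loss of signal fitted relative to DMSO.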

[14] = LTEA_HepaRG_LDH_cytotoxicity: Cytotoxicity Assessment in the Life Technologies and Expression Analysis (LTEA) Assay (AID 2283563; active = hit-call score of the fitted dose curve at least 0.9, where 1 is the maximum;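 as to AC50: LDH activity released into spent culture medium as a marker of cell death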)
Summary of the method: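 LDH release into culture medium read after 48 h chemical treatment of HepaRG cells. Duplicate wells, eight-point half-log series topping at 100 uM, 0.5% DMSO vehicle and baseline.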

[15] = ATG_XTT_Cytotoxicity: Cytotoxicity Assessment in the Attagene TRANS-FACTORIAL HepG2 Assay (AID 2283584; active = hit-call score of the fitted dose curve at least 0.9, where 1 is the maximum)
Summary of the method: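 Viability endpoint from XTT after 24 h chemical exposure of reporter-transfected human HepG2 liver cells; signal loss fitted relative to DMSO negative control.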

[16] = molecular target: Cellular tumor antigen p53 (Homo sapiens) (UniProt P04637); assay: TOX21_p53_BLA_p2_ratio: Tox21 HCT-116 p53 Agonism Beta-lactamase Assay, Ratio, Phase 2 (AID 2283592; active = hit-call score of the fitted dose curve at least 0.9, where 1 is the maximum)
Summary of the method: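 Gain-of-signal p53 agonism was scored from the beta-lactamase FRET ratio (460/530 nm, 405 nm excitation) in HCT116 cells treated 16 h at 37C, 5% CO2, with DMSO serving as negative control and baseline.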

[17] = read-out: UDP glucuronosyltransferase (UGT1A1), UGT1A1 (gene 54658); assay: LTEA_HepaRG_UGT1A1: Life Technologies and Expression Analysis (LTEA) Assay for UDP glucuronosyltransferase (UGT1A1) using HepaRG (AID 2283538); details: mRNA level, 48 h; actives raise or lower the signal
Summary of the method: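 Human liver HepaRG cultures receive test chemical for 48 h, up to 100 uM in 0.5% DMSO, with phenobarbital induction controls. UGT1A1 mRNA is measured by qRT-PCR and normalized to ACTB, GAPDH and POLR2A.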

[18] = TOX21_p53_BLA_p2_viability: Viability Assessment in the Tox21 HCT-116 p53 Agonism Beta-lactamase Assay, Phase 2 (AID 2283591; active = hit-call score of the fitted dose curve at least 0.9, where 1 is the maximum;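 also: compound exposure lasted 16 h at 37 °C; actives lower the ATP signal meaning cytotoxicity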)
Summary of the method: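 Cytotoxicity readout: CellTiter-Glo ATP luminescence, 30 min at room temperature, after the beta-lactamase read. Cells were HCT116 exposed 16 h at 37C to compounds pin-transferred at 217-fold dilution from DMSO stocks.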

[19] = TOX21_p53_BLA_p3_viability: Viability Assessment in the Tox21 HCT-116 p53 Agonism Beta-lactamase Assay, Phase 3 (AID 2283593; active = hit-call score of the fitted dose curve at least 0.9, where 1 is the maximum;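 also: cells exposed to compound for 16 h before reading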)
Summary of the method: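 Cellular ATP was quantified by CellTiter-Glo luminescence, read after 30 min at room temperature. Beforehand, HCT116 cells (4000/well) received compound 5 h post-seeding, 217-fold diluted from DMSO, then incubated 16 h at 37C.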

Measured: AC50

Nuclear factor erythroid 2-related factor 2 (Homo sapiens), sequence (Q16236 whole entry, looked up): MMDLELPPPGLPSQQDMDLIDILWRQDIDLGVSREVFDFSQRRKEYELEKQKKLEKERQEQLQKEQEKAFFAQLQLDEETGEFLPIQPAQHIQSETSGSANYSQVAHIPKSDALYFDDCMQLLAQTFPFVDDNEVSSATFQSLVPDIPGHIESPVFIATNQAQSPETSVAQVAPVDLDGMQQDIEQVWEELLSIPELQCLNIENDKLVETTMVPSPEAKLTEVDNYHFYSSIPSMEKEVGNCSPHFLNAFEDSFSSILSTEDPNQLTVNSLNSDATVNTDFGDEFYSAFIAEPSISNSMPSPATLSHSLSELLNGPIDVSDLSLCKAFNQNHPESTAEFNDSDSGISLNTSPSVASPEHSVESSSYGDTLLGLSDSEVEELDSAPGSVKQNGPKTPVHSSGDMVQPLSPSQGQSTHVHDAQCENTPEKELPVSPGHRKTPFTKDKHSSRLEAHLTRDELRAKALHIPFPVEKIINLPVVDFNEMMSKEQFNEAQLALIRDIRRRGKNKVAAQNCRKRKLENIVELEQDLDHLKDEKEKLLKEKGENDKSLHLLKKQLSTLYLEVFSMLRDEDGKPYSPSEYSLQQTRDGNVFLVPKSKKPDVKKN
Signal transducer and activator of transcription 3 (Homo sapiens), sequence (P40763 whole entry, looked up): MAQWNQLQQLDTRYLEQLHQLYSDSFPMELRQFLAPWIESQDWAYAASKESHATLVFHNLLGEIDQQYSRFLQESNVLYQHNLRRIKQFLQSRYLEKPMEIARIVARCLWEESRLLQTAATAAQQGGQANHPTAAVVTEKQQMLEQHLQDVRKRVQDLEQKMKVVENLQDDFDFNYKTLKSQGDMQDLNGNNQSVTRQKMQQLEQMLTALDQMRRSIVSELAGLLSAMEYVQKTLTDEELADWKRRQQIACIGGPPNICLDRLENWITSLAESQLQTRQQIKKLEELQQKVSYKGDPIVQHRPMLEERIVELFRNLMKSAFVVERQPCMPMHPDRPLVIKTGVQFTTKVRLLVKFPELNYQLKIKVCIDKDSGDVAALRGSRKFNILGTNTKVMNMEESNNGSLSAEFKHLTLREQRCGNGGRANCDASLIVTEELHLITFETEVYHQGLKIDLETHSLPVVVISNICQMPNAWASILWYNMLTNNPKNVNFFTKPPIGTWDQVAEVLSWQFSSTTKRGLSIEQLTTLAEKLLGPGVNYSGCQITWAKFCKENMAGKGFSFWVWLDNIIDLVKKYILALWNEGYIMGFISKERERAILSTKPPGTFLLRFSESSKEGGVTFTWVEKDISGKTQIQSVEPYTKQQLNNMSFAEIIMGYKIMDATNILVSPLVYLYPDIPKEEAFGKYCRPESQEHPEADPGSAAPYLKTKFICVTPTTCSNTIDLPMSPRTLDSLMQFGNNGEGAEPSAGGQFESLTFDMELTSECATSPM
Cellular tumor antigen p53 (Homo sapiens), sequence (P04637 whole entry, looked up): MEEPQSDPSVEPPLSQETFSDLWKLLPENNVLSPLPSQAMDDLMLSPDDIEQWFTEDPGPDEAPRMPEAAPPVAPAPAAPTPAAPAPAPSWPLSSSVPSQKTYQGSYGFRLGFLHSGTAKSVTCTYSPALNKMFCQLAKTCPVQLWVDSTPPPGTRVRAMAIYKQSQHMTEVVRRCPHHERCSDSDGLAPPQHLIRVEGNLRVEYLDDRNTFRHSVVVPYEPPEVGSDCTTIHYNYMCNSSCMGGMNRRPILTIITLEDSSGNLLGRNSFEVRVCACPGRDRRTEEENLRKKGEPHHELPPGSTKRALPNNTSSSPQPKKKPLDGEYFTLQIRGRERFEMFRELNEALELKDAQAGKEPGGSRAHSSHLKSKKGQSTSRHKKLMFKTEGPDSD

COc1nc(NC(C)C)nc(NC(C)C)n1
inactive: [1] | [2] | [3] | [4] | [5] | [6] | [7] | [8] | TIMP1, TIMP1 (gene 7076) | [9] | [10] | [11] | [12] | [13] | [14] | [15] | [16]

CCOc1cc(Oc2ccc(C(F)(F)F)cc2Cl)ccc1[N+](=O)[O-]
active: [2] 21.9 µM | [5] 20.6 µM | [6] 35.3 µM | [7] 15.3 µM | [8] 19 µM | [10] 21.7 µM | [11] 14 µM | [17] 5.1 µM
inactive: [1] | [3] | [4] | TIMP1, TIMP1 (gene 7076) | [12] | [13] | [14] | [18] | [16] | [19]

CCCCNC(=O)OCC#CI
inactive: [1] | [2] | [3] | [4] | [7] | [8] | TIMP1, TIMP1 (gene 7076) | [11] | [12] | [14] | [15] | [18] | [16] | [19]
active: [5] 50 µM | [6] 50 µM | [10] 50 µM | [13] 50 µM | [16] 67 µM

CCOC(=O)CC(SP(=S)(OC)OC)C(=O)OCC (centres undefined)
inactive: [1] | [2] | [3] | [4] | [5] | [6] | [7] | [8] | TIMP1, TIMP1 (gene 7076) | [10] | [11] | [17] | [12] | [13] | [14] | [18] | [16] | [19]
active: [19] 43.3 µM

CCCCOC(=O)c1ccccc1C(=O)OCCCC
inactive: [1] | [2] | [3] | [4] | [5] | [6] | [7] | [8] | TIMP1, TIMP1 (gene 7076) | [9] | [10] | [11] | [12] | [13] | [14] | [15] | [16] | [19]

O=C(Nc1ccccc1)Nc1ccnc(Cl)c1
active: [1] 82.6 µM | [2] 82.3 µM | [3] 94 µM | [4] 42.6 µM | [5] 82.1 µM | [6] 81.5 µM | [7] 76.1 µM | [8] 80 µM | TIMP1, TIMP1 (gene 7076) 74.9 µM | [11] 74 µM | [17] 79.6 µM | [12] 76.8 µM | [13] 72.1 µM | [14] 39.4 µM
inactive: [10] | [18] | [16] | [19]
